# Compound activity as filed in PubChem.
# Only some compounds are listed: those with a hit (about 0.9% of all), similar ones and a draw of the others.
# PPARg SRC-3 ag: agonists of human PPARgamma SRC-3 coactivator recruitment; biochemical PPARgamma/SRC-3 coactivator recruitment assay; P37231; AID 731; activation, % at 8 µM; 0.26% of 200,000 active; in the data active = activation above about 23%;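 also: 0% = DMSO and 100% = reference agonist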
# PPARg SRC-2 ag: PPARgamma-driven SRC-2 recruitment agonism. P37231. PPARgamma LBD-SRC-2 recruitment, biochemical. activation, % at 8 µM. 0.34% of 200,000 active. AID 1032; in the data active = activation above about 22%;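 also: 0% = vehicle and 100% = reference agonist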
# SRC3 TRFRET art: flags TR-FRET format artefacts in PPARgamma SRC-3 recruitment agonist screen; TR-FRET ratio at 8 µM; AID 1048; 0.39% of 99,000 active; TR-FRET artefact counter-screen, PPARgamma/SRC-3 format; active compounds read high
# SRC1 TRFRET art: flags TR-FRET format artefacts in PPARgamma SRC-1 recruitment agonist screen; TR-FRET detection artefact counter-screen, emission ratio; active compounds read high; 0.34% of 99,000 active; TR-FRET ratio at 8 µM; in the data active = TR-FRET ratio above about 2300
# PPARg SRC1 recr: promotes SRC-1 coactivator recruitment by human PPARgamma; PPARgamma-SRC-1 coactivator recruitment biochemical assay; 0.41% of 200,000 active; activation, % at 8 µM; in the data active = activation above about 19%;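 also: 0% = DMSO and 100% = reference agonist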
# TR-FRET SRC-2 ct: TR-FRET artefact, counter-screen to PPARgamma/SRC-2 agonist assay. active compounds read high. TR-FRET ratio at 8 µM. 0.4% of 200,000 active
# PPARg SRC2 conf: human PPARgamma SRC-2 recruitment agonism, confirmation; 52% of 790 active; biochemical SRC-2 recruitment by PPARgamma; AID 1297; shares compounds with PPARg SRC-3 ag; activation, % at 8 µM; in the data active = activation above about 22%;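 also: 0% = vehicle alone and 100% = reference agonist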
# PPARg SRC1 conf: confirmation of agonists of SRC-1 recruitment by human PPARgamma | 43% of 790 active | PPARgamma–SRC-1 coactivator recruitment biochemical assay | shares compounds with PPARg SRC-3 ag | AID 1300 | activation, % at 8 µM; in the data active = activation above about 20%;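 also: 0% = vehicle wells and 100% = reference agonist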
# PPARg SRC3 ag: human PPARgamma SRC-3 recruitment agonism, confirmation. biochemical PPARgamma-SRC-3 coactivator recruitment, agonist mode. shares compounds with PPARg SRC-3 ag. 29% of 790 active. activation, % at 8 µM; in the data active = activation above about 24%;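 also: 0% = vehicle wells and 100% = reference agonist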
# * hit, by the source's call; nt = no result shown. Rule as the data show it, unless noted: active = TR-FRET ratio above about 2000; inactive = the rest.
SMILES,PPARg SRC-3 ag,PPARg SRC-2 ag,SRC3 TRFRET art,SRC1 TRFRET art,PPARg SRC1 recr,TR-FRET SRC-2 ct,PPARg SRC2 conf,PPARg SRC1 conf,PPARg SRC3 ag
COc1ccc(-n2cc(C(=O)Nc3cc([N+](=O)[O-])ccc3OC)c3ccccc3c2=O)cc1,-1,-12,1518,1598,-11,1578,nt,nt,nt
COc1cnn(-c2ccccc2)c(=O)c1SCc1ccc(Cl)c(Cl)c1,16,-4,nt,nt,5,1521,nt,nt,nt
FC(F)(F)c1nnc2c(Sc3ccc(Cl)cc3)nc3ccccc3n12,3,9,nt,nt,32*,1457,nt,nt,nt
COc1ccccc1C(=O)N1c2ccccc2Sc2ccccc21,3,-1,1597,1706,-2,1478,nt,nt,nt
CCOC(=O)CSc1nc(N)c(C(=O)Nc2ccc(N(C)C)cc2)s1,4,10,nt,nt,22*,1889,7,11,6
COc1ccccc1C1c2c(C)nn(-c3ccccc3)c2NC(=O)C1NC(=O)c1ccccc1 (stereo not given),-2,-7,1518,1759,-1,1444,nt,nt,nt
COC(=O)c1ccc(CSc2ncnc3c2oc2ccccc23)o1,50*,29*,nt,nt,56*,1972*,44*,29*,31*
CCN(CC)C(=O)c1cn(CCC#N)nc1-c1ccc2c(c1)OCCO2,3,5,1364,2134,12,1582,nt,nt,nt
CCn1c(=O)cc(SCC(=O)Nc2ccc(OC)c(OC)c2)c2ccccc21,34*,42*,nt,nt,20*,2203*,48*,33*,32*
CCn1c(=O)cc(SCC(=O)Nc2cccc(SC)c2)c2ccccc21,47*,42*,nt,nt,35*,2529*,44*,28*,28*
CN(C)/C=C(\c1cnc(Cl)s1)S(=O)(=O)c1ccccc1,-2,4,1571,1563,3,1502,nt,nt,nt
CCN(c1ccc(OCC(=O)OCC(=O)Nc2ccc(F)c(F)c2F)cc1)S(=O)(=O)c1ccccc1,-2,2,1623,2135,7,1730,nt,nt,nt
CCOC(=O)C1(Cc2ccccc2)CCCN(C2CCCC2)C1 (stereo not given),0,-5,1648,2010,2,1452,nt,nt,nt
CCc1cc(=O)oc2cc(C)cc(O)c12,50*,42*,nt,nt,37*,2296*,40*,27*,27*
COCCn1c(=NC(=O)c2cc(Cl)sc2Cl)sc2cc(S(N)(=O)=O)ccc21,0,3,1622,1897,5,1630,nt,nt,nt
CCC(C(=O)Nc1nnc(-c2ccco2)s1)c1ccccc1 (stereo not given),27*,15,nt,nt,26*,1806,27*,21*,20
O=C(Cc1ccccc1)Nc1nnc(-c2ccco2)s1,37*,31*,nt,nt,37*,2292*,31*,24*,18
CCc1cc2cc(C(=O)Nc3ccc(F)cc3)sc2s1,21,39*,nt,nt,15,2237*,25*,17,15
Cc1ccc(OCC(=O)N(Cc2ccc(N(C)C)cc2)C2CCS(=O)(=O)C2)cc1 (stereo not given),15,10,nt,nt,21*,1604,-1,2,1
CN1/C(=C\C(=O)COC(=O)CNC(=O)c2ccccc2F)C(C)(C)c2ccccc21,1,-4,1456,1741,-1,1664,nt,nt,nt
O=C(NCc1ccccn1)c1cc(-c2ccc(-c3ccccc3)cc2)nc2ccccc12,-1,1,2387*,1888,2,1653,nt,nt,nt
Oc1[nH]c2ccccc2c1C1=NCCCCC1,3,5,1515,1642,6,1677,nt,nt,nt
CCc1nnc(NS(=O)(=O)c2ccc(N/C=C\C(=O)c3cccc4ccccc34)cc2)s1,48*,24*,1728,1902,23*,1761,23*,22*,41*
O=c1cc(-c2ccccc2)nc(SCc2ccccc2F)[nH]1,7,9,1635,2006,2,1635,nt,nt,nt
Cc1cccc(CSc2nc3c(c(-c4cccs4)c2C#N)CN(C)CC3)c1,-4,1,1672,1666,-1,1415,nt,nt,nt
SMILES,PPARg SRC-3 ag,PPARg SRC-2 ag,SRC3 TRFRET art,SRC1 TRFRET art,PPARg SRC1 recr,TR-FRET SRC-2 ct,PPARg SRC2 conf,PPARg SRC1 conf,PPARg SRC3 ag
CCOC(=O)c1c(NC(=O)C2=C(C)NC(=S)NC2c2ccc(F)cc2)sc(C)c1C (stereo not given),1,7,1671,1845,1,1612,nt,nt,nt
Cc1cc2c(N=O)c(NO)ccc2[nH]1,30*,15,nt,nt,17,1595,6,9,4
O=C(O)C(c1ccccc1)C(c1ccccc1)c1ccccc1 (stereo not given),-1,-5,1642,1590,-6,1543,nt,nt,nt
Cc1nnc(N2C(=O)C(O)=C(C(=O)c3ccco3)C2c2ccc(C(C)C)cc2)s1 (stereo not given),10,33*,2243*,2626*,27*,2173*,19,12,11
CCOc1ccccc1NC(=O)C(=O)N/N=C/c1cc(Br)ccc1O,2,-1,1485,1805,-3,1390,nt,nt,nt
CCCc1cc(=O)oc2cc(C)cc(O)c12,27*,28*,nt,nt,19,2043*,21,14,14
Cc1c(N(C(=O)c2ccccn2)C2(C(=O)NC3CCCCC3)CCCCC2)c(=O)n(-c2ccccc2)n1C,2,9,1753,2142,4,1551,nt,nt,nt
N#Cc1c(N)nc(SCC(=O)NCc2ccc3c(c2)OCO3)c(C#N)c1-c1cccs1,4,8,nt,nt,4,1660,nt,nt,nt
CCOC(=O)C1CCN(C(=O)CSc2c3c(nc4ccccc24)CCC3)CC1,9,23*,1925,1938,17,1921,24*,13,13
COc1ccc2c(c1)[nH]c(=O)c1sc3ccccc3c12,8,7,nt,nt,15,1661,nt,nt,nt
COC(=O)c1cccc(NC(=O)Nc2ccccc2OC)c1,-3,-1,1620,1576,4,1390,nt,nt,nt
O=C(CSc1ncnc2c1oc1ccccc12)Nc1ccccc1F,27*,13,nt,nt,33*,1545,37*,29*,24
Cc1ccc(-n2c(=S)[nH]c3c(oc4ccccc43)c2=O)cc1C,5,18,2010,1933,9,1894,nt,nt,nt
CC(=O)NC(Nc1c(C)n(C)n(-c2ccccc2)c1=O)C(Cl)(Cl)Cl (stereo not given),1,8,1720,1801,8,1542,nt,nt,nt
O=C(CSc1c2c(nc3ccccc13)CCCC2)NCc1ccco1,12,13,1591,2158,21*,1765,6,3,4
Cn1c(=O)cc(SCC(=O)N2CCN(Cc3ccc4c(c3)OCO4)CC2)c2ccccc21,72*,33*,nt,nt,50*,2161*,25*,12,18
N#CC(c1nc2ccccc2nc1N1CCCC1)S(=O)(=O)c1ccccc1 (stereo not given),-8,-6,nt,nt,10,1401,nt,nt,nt
Cc1ccccc1OCC(=O)NNC(=O)CCN1C(=O)c2ccccc2C1=O,5,11,1828,1729,2,1630,nt,nt,nt
